Results published in PubChem BioAssay (NCI).
The panel holds about 83,000 compounds, 20% with a hit somewhere; the sample as a whole holds those more often.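 Percent growth is the endpoint: 0 to 100 indicates growth inhibition (40 means 60% inhibition), 0 means no net growth, and negative values indicate cell death.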 Calls of active or inactive are those of the source. How the source made its calls: active means growth percent below 10; inactive means the rest.

Assays:
Assay in all cases: NCI-60 one-dose screen, 48 h (100 = growth as untreated, 0 = no growth, -100 = all killed)
Details in all cases: 10 µM unless noted
T-47D breast = test system: T-47D breast
BT-549 breast = test system: BT-549 breast
MDA-MB-435 melanoma = test system: MDA-MB-435 melanoma
SW-620 colon = test system: SW-620 colon
MCF7 breast = test system: MCF7 breast
HCT-116 colon = test system: HCT-116 colon
HCC-2998 colon = test system: HCC-2998 colon
KM12 colon = test system: KM12 colon

Measured: growth

C#Cc1cccc(Nc2ncnc3cc(NC(=O)CCl)ccc23)c1
active: T-47D breast -52.7% | BT-549 breast -76.7% | MDA-MB-435 melanoma -70.8% | SW-620 colon -61.6% | MCF7 breast -50.4% | HCT-116 colon -76.3% | HCC-2998 colon -88.3% | KM12 colon -74.3%

CSc1nc2ccc(C)cc2cc1/C=C1/C=C(c2ccccc2)NC1=O
inactive: BT-549 breast 76% | MDA-MB-435 melanoma 30.9% | SW-620 colon 34.9% | MCF7 breast 48.1% | HCC-2998 colon 83.4% | KM12 colon 70.4%
active: T-47D breast -0.11% | HCT-116 colon 9.26%

O=C1CCC(C(=O)N/N=C/c2cc(F)ccc2F)N1 (configuration not stated)
inactive: T-47D breast 97.2% | BT-549 breast 103% | MDA-MB-435 melanoma 100% | SW-620 colon 106% | MCF7 breast 93.4% | HCT-116 colon 103% | HCC-2998 colon 107% | KM12 colon 104%

CC1=Nc2cnc(Nc3ccc(N4CCCCC4)cc3)nc2Nc2ccccc21
inactive: T-47D breast 46.9% | BT-549 breast 42.5% | MDA-MB-435 melanoma 89.7% | SW-620 colon 96% | MCF7 breast 72.5% | HCT-116 colon 59% | HCC-2998 colon 106% | KM12 colon 54.9%

CN(C)CCC(=O)C1CC1
inactive: T-47D breast 97.6% | BT-549 breast 99.7% | MDA-MB-435 melanoma 105% | SW-620 colon 102% | MCF7 breast 108% | HCT-116 colon 96.1% | HCC-2998 colon 103% | KM12 colon 109%

C=C1C(=O)O[C@H]2[C@H]1CC/C(COC(=O)/C=C\C(=O)NCc1ccc(Cn3c(=O)sn(CCCCl)c3=O)cc1)=C\CC[C@@]1(C)O[C@@H]21
inactive: T-47D breast 61.5% | BT-549 breast 88.2% | MDA-MB-435 melanoma 52.8% | SW-620 colon 22.1% | MCF7 breast 41.8% | HCT-116 colon 26.6% | HCC-2998 colon 100% | KM12 colon 99.4%

COc1ccc2c(c1)CC[C@@H]1[C@@H]2CC[C@]2(C)c3c(cc(C#N)c4c3sc3ccccc34)C[C@@H]12
inactive: T-47D breast 102% | BT-549 breast 114% | MDA-MB-435 melanoma 105% | SW-620 colon 99.5% | MCF7 breast 106% | HCT-116 colon 108% | HCC-2998 colon 92.7% | KM12 colon 109%

CCOC(=O)C/C(=N\Nc1cc(=O)[nH]c2ccc(OC)cc12)C(=O)OCC
inactive: T-47D breast 101% | BT-549 breast 110% | MDA-MB-435 melanoma 99% | SW-620 colon 90.3% | MCF7 breast 87.9% | HCT-116 colon 101% | HCC-2998 colon 101% | KM12 colon 99.2%

CCOC(=O)C#Cc1c(C(=O)OCC)nnn1[C@@H]1O[C@H](COC)[C@@H](OC)[C@H]1OC
active: SW-620 colon -38.7% | MCF7 breast 8.52%
inactive: T-47D breast 15.2% | BT-549 breast 98.7% | MDA-MB-435 melanoma 98.7% | HCT-116 colon 84% | HCC-2998 colon 128% | KM12 colon 105%

COc1ccccc1/C=C/C(=O)Nc1ccc(F)cc1
inactive: T-47D breast 75.4% | BT-549 breast 108% | MDA-MB-435 melanoma 94% | SW-620 colon 103% | MCF7 breast 64.4% | HCT-116 colon 88.1% | HCC-2998 colon 111% | KM12 colon 91.3%

CCOC(=O)C1=C(CCl)N(C)C(=O)NC1c1ccc2c(c1)OCO2 (configuration not stated)
inactive: T-47D breast 35.6% | BT-549 breast 37.8% | MDA-MB-435 melanoma 26.6% | MCF7 breast 51.8% | HCT-116 colon 19.1% | HCC-2998 colon 94.6% | KM12 colon 73.1%
active: SW-620 colon 8.16%

CC1=C2[C@@H](CC1)[C@]1(C)O[C@@](C3CCNCC3)(C[C@H]1OC(=O)CO)[C@H]2OC(=O)/C=C/c1ccccc1
inactive: T-47D breast 62.6% | BT-549 breast 81.7% | MDA-MB-435 melanoma 88.6% | SW-620 colon 93.6% | MCF7 breast 74.2% | HCT-116 colon 74.5% | HCC-2998 colon 99% | KM12 colon 97.6%

CC1(/C=C/c2ccc(-c3ccccc3)cc2)CCn2cnc3ncnc(c32)N1O (configuration not stated)
active: MCF7 breast 8.15%
inactive: T-47D breast 37.8% | BT-549 breast 17% | MDA-MB-435 melanoma 28.4% | SW-620 colon 28.2% | HCT-116 colon 20.2% | HCC-2998 colon 32.3% | KM12 colon 26%

COc1cc2c(c(OC)c1OC)CCC(c1cccc(C(=O)Nc3ccc(Br)cc3)c1)O2 (configuration not stated)
inactive: T-47D breast 28.9% | BT-549 breast 69% | MDA-MB-435 melanoma 81.9% | SW-620 colon 88.7% | MCF7 breast 67.1% | HCT-116 colon 60.6% | HCC-2998 colon 71.5% | KM12 colon 65.2%

C(=C(\C1=NCCN1)n1ccc2ccccc21)/c1ccccc1
inactive: T-47D breast 90.3% | BT-549 breast 107% | MDA-MB-435 melanoma 97.7% | SW-620 colon 89.8% | MCF7 breast 84.5% | HCT-116 colon 94% | HCC-2998 colon 103% | KM12 colon 99.4%

CN1CCN(Cc2ccc(NC(=O)c3cncc(C#Cc4cnc(N)cc4C#N)c3)cc2C(F)(F)F)CC1
active: MDA-MB-435 melanoma 2.03% | SW-620 colon -2.02% | HCT-116 colon 1.47% | KM12 colon 5.45%
inactive: T-47D breast 24.7% | BT-549 breast 37.5% | MCF7 breast 18.7% | HCC-2998 colon 22.5%

CN(C)CCCC1(c2ccc(F)cc2)OCc2cc(-c3csc4ccccc34)ccc21 (configuration not stated)
inactive: T-47D breast 26.4% | BT-549 breast 84.2%
active: MDA-MB-435 melanoma -91.4% | SW-620 colon -82.4% | MCF7 breast -62.5% | HCT-116 colon -44.2% | HCC-2998 colon -82.9% | KM12 colon -83.2%

CCOc1ccc(/C=C/C(=O)c2cccc(OCCCOc3cccc(C(=O)/C=C/c4ccc(OCC)cc4)c3)c2)cc1
inactive: T-47D breast 63.4% | BT-549 breast 92.1% | MDA-MB-435 melanoma 79.7% | SW-620 colon 98% | MCF7 breast 84.5% | HCT-116 colon 81.7% | HCC-2998 colon 94.9% | KM12 colon 93%

N#CSc1c[nH]c2ccc(/C=C/C(=O)/C=C(O)/C=C/c3ccc4[nH]cc(SC#N)c4c3)cc12
inactive: T-47D breast 19.4% | BT-549 breast 15.7% | MCF7 breast 10.5% | HCC-2998 colon 46.3% | KM12 colon 24.9%
active: MDA-MB-435 melanoma -2.07% | SW-620 colon 9.56% | HCT-116 colon 9.39%

CCCCCCCCn1ccc2cc(NC(=O)CN3CCN(c4cc(C)nc(Cl)n4)CC3)ccc21
inactive: T-47D breast 67.8% | BT-549 breast 75% | MDA-MB-435 melanoma 84.1% | SW-620 colon 95.3% | MCF7 breast 75.4% | HCT-116 colon 79.2% | HCC-2998 colon 106% | KM12 colon 91.9%

COc1cc(/C=N/NC(=O)c2ccc(-n3cc(-c4ccccc4)nn3)cc2)cc(OC)c1OC
inactive: T-47D breast 59.8% | BT-549 breast 53.8% | MDA-MB-435 melanoma 33.1% | SW-620 colon 64.8% | MCF7 breast 14.1% | HCT-116 colon 89.5% | HCC-2998 colon 84.3% | KM12 colon 53.1%

Cc1cc(=O)n(C(=S)Nc2ccc(Cl)cc2)c2cc(O)ccc12
inactive: T-47D breast 85.4% | BT-549 breast 119% | MDA-MB-435 melanoma 105% | SW-620 colon 110% | MCF7 breast 98.7% | HCT-116 colon 96% | HCC-2998 colon 100% | KM12 colon 102%

Cc1ccc(C(=O)c2ccc(CC(=O)N/N=C/c3cccc(O)c3O)n2C)cc1
inactive: T-47D breast 25.9% | BT-549 breast 45.8% | MDA-MB-435 melanoma 61.1% | SW-620 colon 34.3% | MCF7 breast 16.1% | HCT-116 colon 30.8% | HCC-2998 colon 70.6% | KM12 colon 44.2%

CCOC(=O)c1cnn(CC(C)O)c1NC(=O)NCc1cccc(F)c1 (configuration not stated)
inactive: T-47D breast 100% | BT-549 breast 101% | MDA-MB-435 melanoma 107% | SW-620 colon 102% | MCF7 breast 104% | HCT-116 colon 84% | HCC-2998 colon 94.9% | KM12 colon 106%

Cc1c(C(C)(C)O)cn2ncnc(Oc3ccc(NC(=O)Nc4ccc(Cl)c(C(F)(F)F)c4)c(F)c3)c12
inactive: T-47D breast 40.6% | BT-549 breast 72.4% | MDA-MB-435 melanoma 58% | SW-620 colon 85% | MCF7 breast 32.4% | HCT-116 colon 38.7% | HCC-2998 colon 125% | KM12 colon 43.6%

CC1(C)CC[C@]23CC[C@]4(C)[C@H](CC[C@@H]5[C@@]6(C)C/C(=C/O)C(=O)C(C)(C)[C@@H]6CC[C@]54C)[C@H]2[C@H]1OC3
inactive: T-47D breast 114% | BT-549 breast 111% | MDA-MB-435 melanoma 97.7% | SW-620 colon 103% | MCF7 breast 85.7% | HCT-116 colon 105% | HCC-2998 colon 110% | KM12 colon 114%

COc1ccc(C(O)c2cc3c(N)c(C(=O)Nc4cccc5ccccc45)sc3nc2C)cc1 (configuration not stated)
active: BT-549 breast 8.08% | MDA-MB-435 melanoma -17.1% | HCT-116 colon 6.27% | HCC-2998 colon -38.8% | KM12 colon -6.56%
inactive: T-47D breast 44.2% | SW-620 colon 18.8% | MCF7 breast 11.3%

COc1ccc(/C=C2\c3cc(OC)c(OC)c(OC)c3CC[C@@H]2O)cc1F
active: MDA-MB-435 melanoma -35.6% | HCT-116 colon 8.9%
inactive: T-47D breast 43.6% | BT-549 breast 23% | SW-620 colon 28% | MCF7 breast 18.4% | HCC-2998 colon 35.7% | KM12 colon 22.9%

O=C1/C(=C/c2c[nH]c(=O)[nH]c2=O)SC(=S)N1Cc1ccccc1
inactive: T-47D breast 108% | BT-549 breast 107% | MDA-MB-435 melanoma 100% | SW-620 colon 98.7% | MCF7 breast 89.4% | HCT-116 colon 103% | HCC-2998 colon 101% | KM12 colon 101%
